IDE act = boosts human insulin-degrading enzyme activity in HEK cells; FAbeta-B cleavage, fluorescence polarization; 0% vehicle, 100% cell-free pure enzyme wells; activation, % at 5.96 µM; 0.073% of 340,000 active;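 active = activation above the mean of all tested compounds plus 3 SD, set per screening campaign, cut at about 17% in these data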
CHT PAM = human CHT allosteric activation | Q9GZV3 | B-score at 10 µM | CHT-expressing cells, membrane potential dye, choline EC20; stronger effect = higher value; LV-AA mutant CHT in HEK293 cells | 0.49% of 310,000 active;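 active = initial fluorescence not abnormally high and integrated response B-score, plate-corrected, over 3 SD above library mean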
IDE inh = inhibitors of human insulin-degrading enzyme in cells; P14735; HEK cells, FAbetaB cleavage, fluorescence polarization; inhibition, % at 5.59 µM; 0.41% of 320,000 active; AID 434962;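 active = percent inhibition above the average of all tested compounds plus 3 SD, set per screening campaign, cut at about 16% in these data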;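 also: IDE supplied by intact live HEK cells; FP after avidin binding of uncleaved biotin substrate so inhibition keeps polarization high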
ANO1 block = inhibitors of mouse TMEM16A calcium-activated chloride channel; HEK293 TMEM16A/YFP iodide influx fluorescence, ionomycin; normalized B-score (activity score, 25-100; higher = stronger inhibition) at 10 µM; 1.2% of 310,000 active; AID 588511;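 active = ratio plate-corrected score three or more library SD toward inhibition, starting fluorescence score within five deviations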;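 also: score derived from kinetic fluorescence span divided by baseline fluorescence per well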
TMEM16A act = activates or potentiates the mouse TMEM16A chloride channel; Q8BHY3; HEK293 TMEM16A/YFP-H148Q/I152L, iodide quench fluorescence; stronger effect = lower value; B-score at 10 µM; 0.3% of 340,000 active; AID 623877;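 active = fluorescence-ratio B-score plate-corrected deviation score at least 3 library SD below zero, with starting fluorescence score within 5 deviations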;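 also: channel opened by trigger with iodide after compound preincubation; score built on the fluorescence ratio of max minus min over baseline; more negative score means more quench and so TMEM16A activation or potentiation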
CHT block = inhibitors of human choline transporter CHT | Q9GZV3 | AID 488975 | CHT-expressing cells, membrane potential dye, choline response; stronger effect = lower value | B-score at 10 µM | 0.86% of 310,000 active;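 active = B-score over 3 SD under the library average, and starting fluorescence ratio not unusually high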;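 also: choline stimulus applied at its EC90 after an EC20 pre-addition; B-score computed on integrated fluorescence ratio after choline addition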
IDE cell inh cf = confirmation of human insulin-degrading enzyme inhibitors in cells. shares compounds with IDE inh. HEK cells, FAbetaB cleavage, fluorescence polarization. inhibition, % at 5.59 µM. 51% of 1,200 active;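 active = mean inhibition across triplicate wells above the cutoff set by the earlier primary insulin-degrading enzyme screen, cut at about 16% in these data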
HEK cytotox = kills HEK cells in IDE inhibitor counter-screen. 28% of 1,200 active. shares compounds with IDE inh. inhibition, % at 5.59 µM. HEK293 cytotoxicity, ATP luminescence. AID 449730; in the data active = inhibition above about 22%
IDE FP artifact = counter-screen for IDE inhibitors: fluorescent artifacts; shares compounds with IDE inh; FP counterscreen for fluorescent artifacts, IDE probe project; IC50, µM; 30 tested, under 10 active; AID 588718; call rule not given here
A number is an active result; - = inactive; . = no result shown. A selection: hits, their analogues and other compounds. The true share with any hit is near 2.7%.

SMILES	IDE act	CHT PAM	IDE inh	ANO1 block	TMEM16A act	CHT block	IDE cell inh cf	HEK cytotox	others
Cc1ccc(S(=O)(=O)NCCC(=O)O)cc1	-	-	-	-	-	-	.	.
COc1ccc(-c2cc(C(F)(F)F)nc(SCCC(=O)N3CCN4CCCC4C3)n2)cc1 (configuration not stated)	-	-	-	-	-	-	.	.
CSC1=NSC2=NC(=O)/C(=C/c3coc4ccccc4c3=O)C(=N)N12	-	-	72	-	-	-	45	-
CCN1C(=O)/C(=C/C=C2/Sc3ccc4ccccc4c3N2CCO)SC1=S	-	-	24	-	-	-	-	-
S=C(NCCCN1CCOCC1)N1CCN(c2nc(-c3ccccc3)cs2)CC1	-	-	23	-	-	-	-	27
CC1CCCC(NC(=O)COC(=O)/C=C/c2ccc(F)cc2)C1C (configuration not stated)	-	.	-	.	-	.	.	.
C[C@H]1CN=C(Nc2ccccc2)N1CCc1ccccc1	-	-	-	-	-	-	.	.
O=C1NC(=S)S/C1=C\c1cc(Cl)cc(Cl)c1O	-	.	.	.	-	.	.	.
O=C(CCNS(=O)(=O)c1cccc(C(F)(F)F)c1)NC1CC1	-	.	-	.	-	.	.	.
COc1ccc(N2CCN(c3ncnc4c3[nH]c3ccccc34)CC2)cc1	-	-	35	-	-	-	42	64
Nc1nccnc1C(=O)OCC(=O)NCCc1ccc(Cl)cc1	-	.	-	.	-	.	.	.
CCSC(=O)N1c2ccc(OC)cc2C=CC1C#N (configuration not stated)	-	.	.	.	-	.	.	.
C/C(=N\Nc1ccc([N+](=O)[O-])cc1)c1cc2ccccc2o1	-	-	18	-	-	-	-	-
CSC1=NSC2=NC(=O)/C(=C/c3coc4ccc(O)cc4c3=O)C(=N)N12	-	-	30	-	-	-	37	-
COc1ccc(CCNC(=O)c2cc3c(cc2Cl)N2CCCCCC2=NS3(=O)=O)cc1	-	-	-	-	-	-	.	.
Cc1nc2sccn2c(=O)c1S(=O)(=O)N1CCN(c2cccc(Cl)c2)CC1	-	-	-	-	-	-	.	.
CC1=CC2=NC(=O)/C(=C/c3coc4ccc(Cl)cc4c3=O)C(=N)N2O1	-	-	62	-	-	-	97	-
Cc1cc(/C=C2\NC(=S)N(C)C2=O)ccc1N1CCCC1	-	-	88	-	-	-	96	-
CC(=O)c1c(C)[nH]c(C(=O)CN2CCN(S(=O)(=O)c3ccccc3)CC2)c1C	-	.	-	.	-	.	.	.
CCOc1ccc2[nH]c3c(N4CCN(C(=O)c5ccco5)CC4)ncnc3c2c1	.	-	40	-	.	-	16	-	IDE FP artifact=-
Cc1cc(/C=C2\SC(=S)NC2=O)cc(C)c1O	-	-	16	-	-	-	31	-
Cc1cc(C(=O)N2CCN(c3ccc(C(F)(F)F)cn3)CC2)c(C)o1	-	-	17	-	-	-	-	-
Fc1ccc2[nH]c3c(N4CCN(c5ccccc5)CC4)ncnc3c2c1	-	-	50	-	-	-	33	55
COc1ccc(Cn2nnnc2C(c2cc3cccc(C)c3[nH]c2=O)N2CCOCC2)cc1 (configuration not stated)	-	-	-	-	-	-	.	.
COc1cccc(NC(=O)N2CCN(c3ccc(C(F)(F)F)cn3)CC2)c1	-	-	18	-	-	-	-	26
SMILES	IDE act	CHT PAM	IDE inh	ANO1 block	TMEM16A act	CHT block	IDE cell inh cf	HEK cytotox	others
COc1ccccc1N1CCN(C(=O)c2cc(N3C(=O)C4C5CCC(C5)C4C3=O)ccc2Cl)CC1 (configuration not stated)	-	-	31	-	-	-	21	-
CCOC(=O)N1CCN(c2ncnc3c2[nH]c2ccc(OC)cc23)CC1	-	-	41	-	-	-	26	-
CCOC(=O)N1CCN(c2ncnc3c2[nH]c2ccc(F)cc23)CC1	-	-	62	-	-	-	52	59
CC(C)CNC(=O)N1c2ccccc2Sc2ccccc21	-	-	-	-	-	-	.	.
COc1ccc(-c2csc(NC(=O)CC(NC(C)=O)c3ccccc3)n2)cc1OC (configuration not stated)	-	-	.	-	-	-	.	.
Cc1[nH]c(=O)[nH]c(=S)c1C(=O)Nc1ccc(Cl)c(Cl)c1	-	-	26	-	-	-	-	-
CCCCOc1ncnc2c1[nH]c1ccc(OC)cc12	.	-	21	-	.	-	-	38
O=C(CCc1nc2ccccc2c(=O)[nH]1)NNC(=O)COc1cccc(F)c1	-	.	-	.	-	.	.	.
CCN1CCc2c(sc(NC(=O)Cc3ccccc3)c2C(=O)OC)C1	-	-	-	-	-	-	.	.
COc1ccc2nc(C)cc(N/N=C/c3ccccc3)c2c1	-	.	-	.	-	.	.	.
O=S(=O)(Nc1cc(S(=O)(=O)N2CCOCC2)ccc1N1CCOCC1)c1ccc2c(c1)OCCO2	-	-	-	-	-	-	.	.
O=c1[nH]c2cc(Br)cnc2nc1/C=C(\O)c1ccc(F)cc1	-	-	26	-	-	-	65	-
COc1ccc(-c2nnc(Nc3nc4c(OC)cccc4s3)o2)cc1	-	-	24	-	-	-	19	-
Cc1ccc(-c2n[nH]c(=S)c3ccccc23)cc1S(=O)(=O)NCC1CCCO1 (configuration not stated)	-	-	22	-	-	-	-	-
Fc1ccccc1CSc1nc2ncc(Br)cc2[nH]1	-	-	-	-	-	-	.	.
O=S(=O)(c1ccc(SCc2cccc(Cl)c2)nc1)N1CCCC1	-	.	16	.	-	.	18	-
CC(C)/C=C/CN1CCCC(N2CCN(c3cccc(Cl)c3)CC2)C1 (configuration not stated)	-	-	.	-	-	-	.	.
Nc1ccccc1SCC(=O)Nc1nc(-c2ccccc2)cs1	-	-	-	-	-	-	.	.
COC(=O)CCCC1=CC2=C(c3ccccc3)C(=O)C(C)(OC(=O)C3CCCC3)C(=O)C2=CN1CC1CC1 (configuration not stated)	-	-	-	-	-	-	.	.
O=C(NCc1ccccc1)C(=O)Nc1nc(C23CC4CC(CC(C4)C2)C3)cs1	-	-	-	-	-	-	.	.
COc1ccccc1NC(=O)c1nc(S(=O)(=O)Cc2ccccc2)ncc1Cl	-	-	-	-	-	-	.	.
